# Only some compounds are listed: those with a hit (about 2.3% of all), similar ones and a draw of the others.
# M1 ag parental = counter-screen for M1 agonists: effect in parental CHO-K1 cells. Fluo-8 calcium fluorescence; scaled to maximal ATP response, vehicle zero. hit rate 0.48% among 360,000. AID 602248, 2012. activation, % at 3 µM; in the data active = activation above about 15%;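 note: untransfected CHO-K1 host cells lacking M1 receptor as counterscreen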
# CHO-K1 Ca PAM = nonselective calcium activators in parental CHO-K1 cells, primary screen, counter-screen for M1 PAM project, cell-based, Fluo-8 calcium fluorescence, full deck, 1536-well | ATP EC20; 0% at ATP EC20, 100% at ATP max | activation, % at 3 µM | hit rate 0.02% among 360,000 | AID 602247, 2012;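 active = activation above the run cutoff, the mean activation of all test compounds plus 3 SD, cut at about 40% in these data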;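 note: peak over basal fluorescence ratio in a 140 s read after ATP addition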
# M1 antag = human M1 muscarinic receptor antagonists, primary screen, CHO-K1 cells, Fluo-8 calcium fluorescence, 1536-well; CHO-K1 hM1, ACh EC80 antagonist; inhibition, % at 3 µM; hit rate 1.3% among 360,000; AID 588852, 2011;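 active = percent inhibition above its own plate's cutoff, namely the mean of that plate's compound wells plus 3 SD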;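 note: peak over basal fluorescence ratio during 140 s after agonist addition; 0% = ACh EC80 plus DMSO and 100% = DMSO alone without agonist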
# Target sequence (P11229 whole entry, looked up): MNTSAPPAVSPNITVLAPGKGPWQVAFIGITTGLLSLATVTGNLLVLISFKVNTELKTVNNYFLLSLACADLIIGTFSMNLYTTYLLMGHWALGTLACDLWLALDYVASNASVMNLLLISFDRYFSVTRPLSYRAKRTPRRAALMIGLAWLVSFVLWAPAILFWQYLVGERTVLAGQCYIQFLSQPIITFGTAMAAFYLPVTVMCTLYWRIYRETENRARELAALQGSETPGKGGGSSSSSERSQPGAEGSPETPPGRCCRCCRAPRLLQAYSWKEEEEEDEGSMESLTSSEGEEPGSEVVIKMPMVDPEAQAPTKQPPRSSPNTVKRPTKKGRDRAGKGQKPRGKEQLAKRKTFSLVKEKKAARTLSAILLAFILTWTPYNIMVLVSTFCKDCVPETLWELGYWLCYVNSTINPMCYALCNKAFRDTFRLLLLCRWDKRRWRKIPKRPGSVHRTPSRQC
# CHO-K1 Ca antag = M1 antagonist counterscreen hit in parental CHO-K1 cells; ATP-induced calcium, Fluo-8 fluorescence; hit rate 0.6% among 360,000; inhibition, % at 3 µM;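 active = inhibition above a per-plate cutoff, the plate's mean sample inhibition plus 3 SD, cut at about 24% in these data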;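 note: 0% = DMSO plus EC80 ATP and 100% = DMSO alone without ATP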
# CHRM1 agonist = human M1 muscarinic receptor agonists, primary screen, Fluo-8 calcium fluorescence, CHO-K1 cells, HTS; CHO-K1 hM1, agonist mode; 0% DMSO, 100% acetylcholine EC100; activation, % at 3 µM; hit rate 0.33% among 360,000; AID 588814, 2011;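 active = activation above the run's mean compound activation plus 3 SD, cut at about 16% in these data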;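 note: peak over basal fluorescence ratio within a 140 s kinetic read after compound addition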
# CHRM1 PAM = human M1 muscarinic receptor positive allosteric modulators, primary screen, CHO-K1 cells, Fluo-8 calcium fluorescence, 1536-well. Muscarinic acetylcholine receptor M1 (Homo sapiens), P11229. CHO-K1 hM1, ACh EC20; 0% = ACh EC20, 100% = maximal ACh. activation, % at 3 µM. hit rate 0.088% among 360,000. AID 588819, 2011; in the data active = activation above about 19%, passing the limit was not always enough
# Active calls of the source: *.
SMILES,M1 ag parental,CHO-K1 Ca PAM,M1 antag,CHO-K1 Ca antag,CHRM1 agonist,CHRM1 PAM
CNC(=O)[C@@H]1CCC(=O)N1,0.3,-16.8,-1.5,2.0,3.0,15.1
CCN1CCc2c(sc(NC(=O)Cc3ccccc3)c2C(N)=O)C1,1.3,26.3,-6.8,-11.3,-9.1,2.6
CN(Cc1ccccc1)CC(O)CN(C)Cc1ccccc1,0.5,4.0,5.2,-3.8,18.4*,-5.3
C=COC(=O)CSc1snc(SCC(=O)OC)c1C#N,0.1,11.2,-8.8,-5.7,-4.1,6.2
COc1cccc(C(CNC(=O)C2CCN(C(=O)Nc3ccccc3)CC2)N(C)C)c1 (centres undefined),0.6,18.1,9.8,-24.1,-8.4,-8.7
O=S(=O)(/N=S1\CC=CCN1S(=O)(=O)c1ccccc1)c1ccccc1 (centres undefined),35.0*,13.9,4.3,-5.3,37.5*,4.8
CC1=C(C)CS(=O)N(S(=O)(=O)c2ccccc2)C1 (centres undefined),3.2,6.0,5.0,-2.1,14.8,-2.7
OCCCCNCc1ccc(OCc2ccccc2)cc1,1.1,5.4,13.1,-7.0,-8.5,-22.2
S=C(Nc1cccc2ccccc12)NN1CCCCCC1,-0.4,-11.1,40.7*,-0.3,-6.8,-20.9
O=C(CCCCCn1c(=S)[nH]c2cc3c(cc2c1=O)OCO3)N1CCN(Cc2ccccc2)CC1,1.6,-3.6,18.6,4.8,-4.9,-6.6
OCCC1CN(Cc2cnc(-c3ccccc3)s2)CCN1C1CCCC1 (centres undefined),-0.1,-10.4,38.8*,13.5,-9.7,-27.7
COCCNC(=O)c1ccc(N2CC3CC(C2)c2cccc(=O)n2C3)c(NC(=O)c2ccccc2Cl)c1 (centres undefined),1.4,23.0,-18.9,-17.0,26.2*,4.5
COc1ccc(Cl)cc1NC(=O)CN(C)C(=O)c1cn(-c2ccccc2)nc1-c1cccnc1,6.2,-0.5,12.3,7.8,-2.1,-2.2
N#C/C(=C\c1ccc2c(c1)OCCO2)C(=O)Nc1nccs1,1.1,-12.8,6.1,12.0,-0.9,-2.7
Oc1ccccc1N1CCN(CC(O)COC2CCCc3ccccc32)CC1 (centres undefined),1.6,-8.5,39.3*,1.3,-11.0,-29.4
COCCNC(=O)CN1C(=O)NC2(CCCc3ccccc32)C1=O (centres undefined),0.5,13.2,67.1*,1.5,-0.1,3.7
CC1(C(=O)NCc2ccccc2)CCC(=O)N1CCOc1ccccc1 (centres undefined),0.1,-7.8,13.2,26.6*,-5.1,-4.1
Cc1cc(C)c(NC(=O)CSc2nnc(CNC(=O)c3c(F)cccc3Cl)o2)c(C)c1,2.6,21.3,-8.4,-12.5,-3.6,2.8
CC(C)(C)c1ccc(CC(=O)N2CCC2(C)C(=O)NS(=O)(=O)c2cccc(F)c2)cc1 (centres undefined),0.0,15.8,-12.8,-7.0,-2.4,8.3
O=C(NC1CCCCC1)C(c1ccncc1)N(C(=O)c1ccco1)c1ccc(F)cc1 (centres undefined),0.2,-1.2,-2.5,-14.4,-2.1,4.2
COc1ccc(/C=N/NC(=O)c2nc(-c3ccccc3)cc(-c3ccccc3)n2)cc1,1.4,2.0,12.7,7.6,-1.8,-0.3
Cc1c(Br)cccc1NC(=O)C1(C)CCN1C(C)C (centres undefined),0.2,13.6,-4.6,-9.8,-4.4,2.3
CN(C(=O)COC(=O)c1nc(-c2ccccc2)n(-c2ccccc2)n1)C1CCS(=O)(=O)C1 (centres undefined),0.0,-3.5,64.3*,-6.1,-4.1,-21.2
NC(=O)C1CCN(C(=O)CSc2nc3ccccc3s2)CC1,-0.3,-6.6,8.0,23.8*,0.0,-3.8
O=S(=O)(c1ccc2nc(N3CCN(c4ccccc4F)CC3)ccc2c1)N1CCCCC1,2.1,-5.6,2.9,24.6*,-1.1,-3.2
COc1c(F)c(F)c(C(=O)Nc2ccc(N3CCN(Cc4ccccc4)CC3)cc2)c(F)c1F,8.2,-13.7,47.3*,-8.1,-9.1,-33.2
O=C(N/N=C/c1cc([N+](=O)[O-])c(N2CCOCC2)cc1N1CCOCC1)c1cccnc1,21.3*,16.7,7.6,0.8,-6.2,-1.0
